As a reminder, the Inhibition is how much of the control response was suppressed. Low values mean a weak effect, high ones a strong effect.

Where “and” joins values, the source holds several entries; their conditions need not be identical. Equal entries are not always repeated.

The subject of one experiment is Plasmodium falciparum. Put plainly: GSK_TCMDC: Inhibition of Plasmodium falciparum 3D7 in whole red blood cells, using parasite LDH activity as an index of growth. Test compounds present at 2uM. It is filed as functional.
Compound `Cc1[nH]c2ccccc2c1C1=CCN(CCCCC2(C)C(=O)Nc3ccccc32)CC1` (stereo unspecified) came in with an Inhibition of 94%.
On the same count and under the same terms, the result for `COc1ccc(O)c(CN2CCN(c3cc(C)ccc3C)CC2)c1` reads 90%; that for `O=C(/C=C/c1ccc(Cl)c(Cl)c1)N1CCC(CN2CCC(c3c[nH]c4ccccc34)C(O)C2)CC1` (stereo unspecified), 99%.
The same measure, in the same setting: the result for `CC(Cc1ccc(C2=CCNCC2)cc1)NCC(O)c1cccc(C(F)(F)F)c1.Cl` (stereo unspecified) reads 89%; that for `O=C(/C=C/c1cc(F)cc(C(F)(F)F)c1)N1CCC(CN2CCC(c3c[nH]c4ccccc34)CC2)CC1`, 100%.
On the same count and under the same terms, then `O=C(/C=C/c1ccc(Cl)c(Cl)c1)N1CCC(CN2CCC(c3cn(CC(=O)N4CCCCC4)c4ccccc34)CC2)CC1.O=C(O)C(F)(F)F`, with 100%.
For `CC[C@H]1CN2CC[C@H]1C[C@H]2[C@H](O)c1cc(N2CCC3CCCCC3C2)nc2ccc(OC)cc12` (stereo partly specified), the Inhibition is listed as 100%.
Still for that read-out and setting: then `Cc1[nH]c2ccc(O)cc2c1C1CCN(CC2CCC(NC(=O)/C=C/c3ccc(Cl)c(Cl)c3)CC2)CC1` (stereo unspecified), with 100%; and `CC(Cc1ccc(SCCSc2ccccc2)cc1)NCC(O)c1cccc(Cl)c1` (stereo unspecified), with 98%; and `COc1cccc(O)c1CNCC(O)c1cccc(C(F)(F)F)c1` (stereo unspecified), with 98%.
Still for that read-out and setting: the result for `CCCCCC(C)C(C)c1cc(O)c2c(c1)OC1(C(C)C)CC(O)C(C)C2C1` (stereo unspecified) reads 93%.
Still for that read-out and setting: then `Cc1c(C)c2c(c(C)c1O)CC[C@](C)(C(=O)N1CCC(CN3CCC(c4c[nH]c5ccccc45)CC3)CC1)O2`, with 100%.
As for `CCc1ccc(CC(C)NCC(O)c2ccccc2)cc1.O` (stereo unspecified), the Inhibition amounted to 89%.
Same read-out and setting: then `CC(Cc1ccc(S(=O)(=O)N(C(C)C)C(C)C)cc1)NCC(O)c1cccc(C(F)(F)F)c1.Cl` (stereo unspecified), with 96%.
For `CC(C)CN1CCC(N(C)c2cc(NC(=O)c3cccc(F)c3)ccn2)CC1.O=C(O)C(F)(F)F`, the Inhibition is reported as 97%.
For `Cc1cccc(C(=O)Nc2ccnc(N(C)C3CCN(Cc4cccc(O)c4)CC3)c2)c1.O=C(O)C(F)(F)F`, the Inhibition is 89%.
For `O=C(NC1CCC(CN2CCC(c3c[nH]c4ccccc34)CC2)CC1)c1cc2ccccc2o1` (stereo unspecified), the Inhibition was found to be 94%.
Still for that read-out and setting: the result for `O=C(/C=C/c1ccc(Cl)c(Cl)c1)NC1CCC(CN2CCC(c3c[nH]c4ccccc34)C(O)C2)CC1` (stereo unspecified) reads 100%; that for `CC(=O)Nc1ccc2[nH]cc(C3CCN(CC4CCC(NC(=O)/C=C/c5ccc(Cl)c(Cl)c5)CC4)CC3)c2c1` (stereo unspecified), 100% and 90%; that for `COCCNCc1cccc(-c2cccc(CN(C(=O)Nc3ccccc3)C3CCN(Cc4ccccc4)CC3)c2)c1.O=C(O)C(F)(F)F`, 100%.
Still for that read-out and setting: then `COc1cc2nc(N(C)C3CCN(Cc4ccccc4)CC3)nc(N)c2cc1OC`, with 99%; and `Cc1cc(O)cc2c(C3CCN(CC4CCN(C(=O)/C=C/c5ccc(Cl)c(Cl)c5)CC4)CC3)c[nH]c12`, with 100%.
On the same count and under the same terms, the result for `Cc1c(C)c2c(c(C)c1O)CC[C@@](C)(C(=O)N1CCC(CN3CCC(c4c[nH]c5ccccc45)CC3)CC1)O2` reads 98%.
Regarding `Cc1ccc(C)c(N2CCN(Cc3ccccc3O)CC2)c1`, the Inhibition stood at 100%.
On the same count and under the same terms, then `Oc1cccc(C2CCCN(Cc3cccc4cc[nH]c34)C2)c1` (stereo unspecified), with 100%; and `CCC(C)CN1CCC(N(C)c2cc(NC(=O)c3cccc(C)c3)ccn2)CC1.O=C(O)C(F)(F)F` (stereo unspecified), with 93%.
Same read-out and setting: then `O=C(NC1CCC(CN2CCC(c3c[nH]c4ccccc34)CC2)CC1)c1cnn(-c2ccccc2)c1-c1ccccc1Cl` (stereo unspecified), with 95%.
Still for that read-out and setting: the result for `Cc1ccccc1CNCC(O)c1cccc(C(F)(F)F)c1` (stereo unspecified) reads 99%; that for `CNCCN(C)C(=O)Oc1c(Br)c(C)nc(C)c1-c1ccc(Oc2ccc(OC(F)(F)F)cc2)cc1.Cl`, 98%.
The compound `Cc1cccc2c(C3CCN(CC4CCC(NC(=O)/C=C/c5ccc(Cl)c(Cl)c5)CC4)CC3)c[nH]c12` (stereo unspecified) gave an Inhibition of 92%.
Same read-out and setting: the result for `CCCCCCC(C)(C)c1cc(O)c2c3c(c(=O)oc2c1)CCN(Cc1ccccc1)C3.Cl` reads 100%; that for `Cc1[nH]c2ccccc2c1C1=CCN(CCCCCC23CCCc4cccc(c42)NC3=O)CC1` (stereo unspecified), 94%.
For the compound `CN1CC=C(C=Cc2c[nH]c3ccccc23)CC1`, the Inhibition is reported as 86%.
The compound `CN1CC=C(c2c[nH]c3ccc(OCc4ccccc4)cc23)CC1` displayed an Inhibition of 95%.
For the compound `NCc1cccc(-c2cccc(CN(C(=O)Nc3ccccc3)C3CCN(Cc4ccccc4)CC3)c2)c1.O=C(O)C(F)(F)F`, the Inhibition was found to be 99%.
On the same count and under the same terms, the result for `Cc1[nH]c2ccc(O)cc2c1C1CCN(CC2CCC(NC(=O)/C=C/c3c(Cl)cccc3Cl)CC2)CC1` (stereo unspecified) reads 100%.
On the same count and under the same terms, then `CC[C@H]1CN2CC[C@H]1C[C@H]2[C@H](O)c1cc(-c2ccccc2C(F)(F)F)nc2ccc(OC)cc12.Cl`, with 98%; and `CC(=O)N(Cc1ccccc1-c1ccc(CNCCc2ccccc2)cc1)C1CCN(Cc2ccccc2)CC1.O=C(O)C(F)(F)F`, with 100%.

The subject of another experiment is Plasmodium falciparum. The experiment can be described thus: GSK_TCMDC: Inhibition of Plasmodium falciparum Dd2 in whole red blood cells, using parasite LDH activity as an index of growth. Test compounds present at 2uM. The format is functional.
For `Cc1[nH]c2ccccc2c1C1=CCN(CCCCC2(C)C(=O)Nc3ccccc32)CC1` (stereo unspecified), the Inhibition was determined as 89%.
On the same count and under the same terms, the result for `COc1ccc(O)c(CN2CCN(c3cc(C)ccc3C)CC2)c1` reads 86%; that for `O=C(/C=C/c1ccc(Cl)c(Cl)c1)N1CCC(CN2CCC(c3c[nH]c4ccccc34)C(O)C2)CC1` (stereo unspecified), 14%.
The same measure, in the same setting: then `CC(Cc1ccc(C2=CCNCC2)cc1)NCC(O)c1cccc(C(F)(F)F)c1.Cl` (stereo unspecified), with 0%.
Consider `O=C(/C=C/c1cc(F)cc(C(F)(F)F)c1)N1CCC(CN2CCC(c3c[nH]c4ccccc34)CC2)CC1`, for which the Inhibition is 74%.
On the same count and under the same terms, then `O=C(/C=C/c1ccc(Cl)c(Cl)c1)N1CCC(CN2CCC(c3cn(CC(=O)N4CCCCC4)c4ccccc34)CC2)CC1.O=C(O)C(F)(F)F`, with 65%; and `CC[C@H]1CN2CC[C@H]1C[C@H]2[C@H](O)c1cc(N2CCC3CCCCC3C2)nc2ccc(OC)cc12` (stereo partly specified), with 99%; and `Cc1[nH]c2ccc(O)cc2c1C1CCN(CC2CCC(NC(=O)/C=C/c3ccc(Cl)c(Cl)c3)CC2)CC1` (stereo unspecified), with 95%.
The same measure, in the same setting: the result for `CC(Cc1ccc(SCCSc2ccccc2)cc1)NCC(O)c1cccc(Cl)c1` (stereo unspecified) reads 96%.
On the same count and under the same terms, the result for `COc1cccc(O)c1CNCC(O)c1cccc(C(F)(F)F)c1` (stereo unspecified) reads 96%; that for `CCCCCC(C)C(C)c1cc(O)c2c(c1)OC1(C(C)C)CC(O)C(C)C2C1` (stereo unspecified), 87%.
Take `Cc1c(C)c2c(c(C)c1O)CC[C@](C)(C(=O)N1CCC(CN3CCC(c4c[nH]c5ccccc45)CC3)CC1)O2`: the Inhibition came to 98%.
The same measure, in the same setting: the result for `CCc1ccc(CC(C)NCC(O)c2ccccc2)cc1.O` (stereo unspecified) reads 77%.
On the same count and under the same terms, the result for `CC(Cc1ccc(S(=O)(=O)N(C(C)C)C(C)C)cc1)NCC(O)c1cccc(C(F)(F)F)c1.Cl` (stereo unspecified) reads 93%; that for `CC(C)CN1CCC(N(C)c2cc(NC(=O)c3cccc(F)c3)ccn2)CC1.O=C(O)C(F)(F)F`, 10%.
The same measure, in the same setting: the result for `Cc1cccc(C(=O)Nc2ccnc(N(C)C3CCN(Cc4cccc(O)c4)CC3)c2)c1.O=C(O)C(F)(F)F` reads 62%; that for `O=C(NC1CCC(CN2CCC(c3c[nH]c4ccccc34)CC2)CC1)c1cc2ccccc2o1` (stereo unspecified), 14%; that for `O=C(/C=C/c1ccc(Cl)c(Cl)c1)NC1CCC(CN2CCC(c3c[nH]c4ccccc34)C(O)C2)CC1` (stereo unspecified), 87%.
In the case of `CC(=O)Nc1ccc2[nH]cc(C3CCN(CC4CCC(NC(=O)/C=C/c5ccc(Cl)c(Cl)c5)CC4)CC3)c2c1` (stereo unspecified), the Inhibition was 99% and 59%.
Same read-out and setting: then `COCCNCc1cccc(-c2cccc(CN(C(=O)Nc3ccccc3)C3CCN(Cc4ccccc4)CC3)c2)c1.O=C(O)C(F)(F)F`, with 65%.
The same measure, in the same setting: then `COc1cc2nc(N(C)C3CCN(Cc4ccccc4)CC3)nc(N)c2cc1OC`, with 93%; and `Cc1cc(O)cc2c(C3CCN(CC4CCN(C(=O)/C=C/c5ccc(Cl)c(Cl)c5)CC4)CC3)c[nH]c12`, with 100%.
With `Cc1c(C)c2c(c(C)c1O)CC[C@@](C)(C(=O)N1CCC(CN3CCC(c4c[nH]c5ccccc45)CC3)CC1)O2`, the Inhibition was 90%.
Still for that read-out and setting: the result for `Cc1ccc(C)c(N2CCN(Cc3ccccc3O)CC2)c1` reads 90%.
The same measure, in the same setting: then `Oc1cccc(C2CCCN(Cc3cccc4cc[nH]c34)C2)c1` (stereo unspecified), with 82%; and `CCC(C)CN1CCC(N(C)c2cc(NC(=O)c3cccc(C)c3)ccn2)CC1.O=C(O)C(F)(F)F` (stereo unspecified), with 14%.
Same read-out and setting: then `O=C(NC1CCC(CN2CCC(c3c[nH]c4ccccc34)CC2)CC1)c1cnn(-c2ccccc2)c1-c1ccccc1Cl` (stereo unspecified), with 11%.
`Cc1ccccc1CNCC(O)c1cccc(C(F)(F)F)c1` (stereo unspecified) showed an Inhibition of 77%.
On the same count and under the same terms, the result for `CNCCN(C)C(=O)Oc1c(Br)c(C)nc(C)c1-c1ccc(Oc2ccc(OC(F)(F)F)cc2)cc1.Cl` reads 98%; that for `Cc1cccc2c(C3CCN(CC4CCC(NC(=O)/C=C/c5ccc(Cl)c(Cl)c5)CC4)CC3)c[nH]c12` (stereo unspecified), 49%; that for `CCCCCCC(C)(C)c1cc(O)c2c3c(c(=O)oc2c1)CCN(Cc1ccccc1)C3.Cl`, 99%.
Same read-out and setting: the result for `Cc1[nH]c2ccccc2c1C1=CCN(CCCCCC23CCCc4cccc(c42)NC3=O)CC1` (stereo unspecified) reads 91%.
The compound `CN1CC=C(C=Cc2c[nH]c3ccccc23)CC1` returned an Inhibition of 64%.
On to `CN1CC=C(c2c[nH]c3ccc(OCc4ccccc4)cc23)CC1`, for which the Inhibition was 97%.
The same measure, in the same setting: the result for `NCc1cccc(-c2cccc(CN(C(=O)Nc3ccccc3)C3CCN(Cc4ccccc4)CC3)c2)c1.O=C(O)C(F)(F)F` reads 8%; that for `Cc1[nH]c2ccc(O)cc2c1C1CCN(CC2CCC(NC(=O)/C=C/c3c(Cl)cccc3Cl)CC2)CC1` (stereo unspecified), 93%; that for `CC[C@H]1CN2CC[C@H]1C[C@H]2[C@H](O)c1cc(-c2ccccc2C(F)(F)F)nc2ccc(OC)cc12.Cl`, 99%.
Still for that read-out and setting: then `CC(=O)N(Cc1ccccc1-c1ccc(CNCCc2ccccc2)cc1)C1CCN(Cc2ccccc2)CC1.O=C(O)C(F)(F)F`, with 85%.

The record behind these values is ChEMBL document CHEMBL1157539, “Thousands of chemical starting points for antimalarial lead identification” (Nature, 2010).
